These results are taken from PubChem BioAssay (Tox21).

A short description of experiment [1]: qHTS assay to identify small molecule antagonists of the estrogen receptor alpha (ER-alpha) signaling pathway using the BG1 cell line in the presence of 0.1 nM 17-beta-estradiol - cell viability counter screen (AID 1259241). Further: nearly all actives have a fitted effect of over 40% in size. Further: potency means the concentration at half of the fitted maximal effect. A digest of the protocol:
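In this screen, hormone-deprived VM7Luc4E2 cells were seeded at 4,000 per well, dosed with compound and 0.1 nM estradiol final, and incubated 22 hr at 37C and 5% CO2; fluorogenic live-cell protease signal reported viability.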
In general terms: qHTS replaces the single test concentration by a dilution series.

Experiment [2] is described as follows: qHTS assay to identify small molecule antagonists of the androgen receptor (AR) signaling pathway using the MDA cell line in the presence of 0.5 nM R1881 - cell viability counter screen (AID 1259242). Further: nearly all actives have a fitted effect of over 45% in size. Further: potency means the concentration at half of the fitted maximal effect. Put shortly:
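Cytotoxicity toward MDA-kb2 cells is measured by CellTiter-Fluor live-cell protease fluorescence after 16 hr compound exposure at 37C in the presence of 0.5 nM R1881 stimulator.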

Experiment [3] in a line: qHTS assay to identify small molecule phospholipidosis (PLD) inducers (AID 1259344; active means well fitted curve in the direction sought with a large enough effect; an effect the other way counts as inactive or inconclusive). A digest of the protocol:
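HepG2 cells, 900/well, treated with compound plus LipidTOX Red for 24 h at 37 C; amiodarone positive and DMSO negative controls. Fixed with paraformaldehyde/Hoechst, then high-content imaging scored LipidTOX pit count and integrated intensity per well and per cell.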

A short description of experiment [4]: qHTS assay to identify small molecule HDAC inhibitors (AID 1259364). Further: nearly all actives have a fitted effect of over 45% in size. Further: potency means the concentration at half of the fitted maximal effect. A digest of the protocol:
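Homogeneous cell-based luminescent assay of endogenous class I/II HDAC activity; HCT-116 cells, 2 h compound exposure, 30 min HDAC-Glo development at RT.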

Experiment [5] in a line: qHTS assay to identify small molecule HDAC inhibitors - cell viability counter screen (AID 1259365). Further: series mostly up to about 92 µM; nearly all actives have a fitted effect of over 50% in size. Put shortly:
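Measured quantity is CellTiter-Glo luminescence from wild-type HCT-116 cells after compound incubation of 2hr at 37C, 5% CO2; reagent developed 30min at room temperature.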

A short description of experiment [6]: qHTS assay to identify small molecule agonists of the sonic hedgehog signaling (Shh) pathway (AID 1259368; calls by dose curve;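 further: NIH/3T3-derived 3T3Gli1-Luc cells carrying a stable Gli1-driven firefly luciferase reporter; series mostly up to about 92 µM; nearly all actives have a fitted effect of over 15% in size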). A digest of the protocol: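 Steps: seed 3T3 Gli1-Luc cells, incubate 4 hr at 37 C, pin-transfer compounds in DMSO alongside a positive control, incubate 24 hr, add luciferase detection reagent, wait 30 min at room temperature, read luminescence.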
Experiment [7] is described as follows: qHTS assay to identify small molecule antagonists of the sonic hedgehog signaling (Shh) pathway (AID 1259369; calls by dose curve; further: nearly all actives have a fitted effect of over 45% in size; further: potency means the concentration at half of the fitted maximal effect). Put shortly: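 Inhibition of Shh signalling is measured as reduced Gli1-response-element firefly luciferase output in an NIH/3T3-derived stable reporter clone stimulated with conditioned medium for 24hr.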
Experiment [8] is described as follows: qHTS assay to identify small molecule agonists of the androgen receptor (AR) signaling pathway in the presence of an antagonist - cell viability counter screen (AID 1259379). Further: nearly all actives have a fitted effect of over 25% in size. Further: potency means the concentration at half of the fitted maximal effect. A digest of the protocol:
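Fluorescence from CellTiter-Fluor, added after 15 hr and read 1 hr later, gave cell viability. Cells were MDA-kb2 exposed to compounds (15 concentrations) in the presence of 3.0uM nilutamide at 37C, 0% CO2.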

Experiment [9] can be described thus: qHTS assay to identify small molecule agonists of the estrogen receptor beta (ER-beta) signaling pathway - cell viability counter screen (AID 1259380). Further: nearly all actives have a fitted effect of over 30% in size. Further: potency means the concentration at half of the fitted maximal effect. Put shortly:
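Same-well viability counter screen. Cells: ER-beta-UAS-bla HEK293T, plated 6 hr before compound, in 2% charcoal-stripped FBS. Compound exposure 16 hr, 37C; viability by CellTiter-Glo luminescence after 30 min at room temperature.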

Experiment [10] is described as follows: qHTS assay to identify small molecule antagonists of the estrogen receptor beta (ER-beta) signaling pathway - cell viability counter screen (AID 1259382). Further: series mostly up to about 92 µM; nearly all actives have a fitted effect of over 55% in size. Put shortly:
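Following a 6 hr plating period, HEK293T cells carrying a UAS-driven beta-lactamase reporter under ER-beta control received compounds and 1nM E2 (final). After 16 hr at 37C and 2 hr substrate loading, CellTiter-Glo luminescence indicated viability.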

For experiment [11], the target named is Estrogen receptor (Homo sapiens) (UniProt P03372). In words: qHTS assay to identify small molecule antagonists of the estrogen receptor alpha (ER-alpha) signaling pathway using the BG1 cell line in the presence of 0.1 nM 17-beta-estradiol (AID 1259244). Further: nearly all actives have a fitted effect of over 50% in size. A digest of the protocol: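 After 5 days in hormone-depleted medium (charcoal-stripped serum, no phenol red), VM7Luc4E2 cells were seeded, incubated 24 h, then co-treated with compound and 0.1 nM (final) estradiol for 22 h before luminescence detection.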

The nature of experiment [12]: qHTS assay to identify small molecule agonists of the sonic hedgehog signaling (Shh) pathway - cell viability counter screen (AID 1259366). Further: nearly all actives have a fitted effect of over 50% in size. Further: potency means the concentration at half of the fitted maximal effect. A digest of the protocol:
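In quantitative high-throughput format, 3T3 Gli1-Luc cells were exposed to compounds for 24hr and multiplexed for viability using CellTiter-Fluor, incubated 1hr at 37C before the fluorescence read.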

A short description of experiment [13]: qHTS assay to identify small molecule antagonists of the sonic hedgehog signaling (Shh) pathway - cell viability counter screen (AID 1259367). Further: nearly all actives have a fitted effect of over 55% in size. Further: potency means the concentration at half of the fitted maximal effect. A digest of the protocol: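 NIH/3T3-derived Gli1-Luc reporter cells, 2,000/well, plated 4 hr before compound addition, then stimulated with conditioned medium for 24 hr at 37C. Viability measured in the same wells by CellTiter-Fluor fluorescence, reagent added at 23 hr for 1 hr.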

Experiment [14] deals with Estrogen receptor beta (Homo sapiens) (UniProt Q92731). In words: qHTS assay to identify small molecule agonists of the estrogen receptor beta (ER-beta) signaling pathway (AID 1259377; active means well fitted activation curve with a large enough effect in the signal ratio in the repeat runs, not every such curve was filed as active; the % refers to the signal ratio). Put shortly:
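Reporter cells (HEK293T, ER-beta-UAS-bla) receive compounds or DMSO after a 6 hr pre-incubation. They then incubate 16 hr at 37C/5% CO2, and fluorescence from LiveBLAzer B/G substrate is measured after 2 hours at room temperature.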

For experiment [15] the target is unchanged. In words: qHTS assay to identify small molecule antagonists of the estrogen receptor beta (ER-beta) signaling pathway (AID 1259378; active means well fitted inhibition curve with a large enough effect in the signal ratio in the repeat runs, not every such curve was filed as active; the % refers to the signal ratio). Put shortly:
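ER-beta-UAS-bla HEK293T cells in 2% charcoal-stripped FBS medium treated with compound plus 1nM final 17-beta-estradiol for 16 hr at 37C. Beta-lactamase reporter read by FRET substrate fluorescence after 2 hours at room temperature.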

The target of experiment [16] is Estrogen receptor (Homo sapiens) (UniProt P03372). In words: qHTS assay to identify small molecule agonists of the estrogen receptor alpha (ER-alpha) signaling pathway in the presence of an antagonist (AID 1259383; calls by dose curve; further: top concentration of the series differs between compounds; nearly all actives have a fitted effect of over 15% in size). A digest of the protocol:
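Cells are hormone-deprived for 5 days (charcoal-stripped FBS, no phenol red), plated for 24hr, spiked with 10.0nM ICI-182,780, then dosed at 15 concentrations. After 22hr at 37C, ONE-Glo luminescence reports ERE-luciferase activity.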

Experiment [17] is described as follows: qHTS assay to identify small molecule agonists or antagonists of the thyroid stimulating hormone receptor (TSHR) signaling pathway - wild type cell line counter screen (AID 1259384; calls by dose curve). A digest of the protocol: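 Wild-type Hek293 cells, 800/well, 18 h at 37C, then compound with Ro20-1724 for 30 min RT. cAMP by HTRF (cAMP-d2/anti-cAMP cryptate), 1 h RT, fluorescence read. 15 concentrations, triplicates.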

Experiment [18] deals with Thyrotropin receptor (Homo sapiens) (UniProt P16473). In words: qHTS assay to identify small molecule antagonists of the thyroid stimulating hormone receptor (TSHR) signaling pathway (AID 1259385; calls by dose curve; further: nearly all actives have a fitted effect of over 20% in size). Put shortly: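 TSHR-HEK293 cells (800/well) plated 18 h, then compounds with Ro20-1724 and TSH at 1.5 ng/mL final, 30 min at room temperature. cAMP quantified by HTRF (cAMP-d2/anti-cAMP-cryptate, 1 h); 15 concentrations in triplicate.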

Several values for one entry are separate records, joined by “and”; a condition that tells them apart may be missing. Identical values can stand only once. Results filed as inconclusive are left out. More than one record can exist for a structure, and the calls need not agree. Activity calls are given as the source filed them. Unless noted, the call rests on the fitted dose curve; in most records, active means well fitted curve in the direction sought with a large enough effect in the repeat runs; inconclusive means weak or mixed curves; inactive means no such curve, though single readings can be large; an effect the other way counts as inactive or inconclusive.

Sequence of Estrogen receptor (Homo sapiens) (P03372 whole entry, looked up): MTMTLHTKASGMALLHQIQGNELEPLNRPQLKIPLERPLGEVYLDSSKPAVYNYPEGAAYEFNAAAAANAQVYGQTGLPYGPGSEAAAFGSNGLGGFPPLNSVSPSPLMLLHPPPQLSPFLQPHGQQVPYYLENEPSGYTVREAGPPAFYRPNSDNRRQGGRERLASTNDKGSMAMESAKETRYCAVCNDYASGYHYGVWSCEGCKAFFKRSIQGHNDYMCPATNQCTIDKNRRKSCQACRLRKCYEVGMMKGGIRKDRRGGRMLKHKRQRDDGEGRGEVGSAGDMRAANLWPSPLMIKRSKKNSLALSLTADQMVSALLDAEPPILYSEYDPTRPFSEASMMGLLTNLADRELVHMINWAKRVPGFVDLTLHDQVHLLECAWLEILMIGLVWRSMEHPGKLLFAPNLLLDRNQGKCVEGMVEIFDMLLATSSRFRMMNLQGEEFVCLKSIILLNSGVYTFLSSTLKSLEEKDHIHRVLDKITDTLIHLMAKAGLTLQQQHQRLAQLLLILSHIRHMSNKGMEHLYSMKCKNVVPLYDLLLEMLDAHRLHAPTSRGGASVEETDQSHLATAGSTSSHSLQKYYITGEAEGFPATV
Sequence of Thyrotropin receptor (Homo sapiens) (P16473 whole entry, looked up): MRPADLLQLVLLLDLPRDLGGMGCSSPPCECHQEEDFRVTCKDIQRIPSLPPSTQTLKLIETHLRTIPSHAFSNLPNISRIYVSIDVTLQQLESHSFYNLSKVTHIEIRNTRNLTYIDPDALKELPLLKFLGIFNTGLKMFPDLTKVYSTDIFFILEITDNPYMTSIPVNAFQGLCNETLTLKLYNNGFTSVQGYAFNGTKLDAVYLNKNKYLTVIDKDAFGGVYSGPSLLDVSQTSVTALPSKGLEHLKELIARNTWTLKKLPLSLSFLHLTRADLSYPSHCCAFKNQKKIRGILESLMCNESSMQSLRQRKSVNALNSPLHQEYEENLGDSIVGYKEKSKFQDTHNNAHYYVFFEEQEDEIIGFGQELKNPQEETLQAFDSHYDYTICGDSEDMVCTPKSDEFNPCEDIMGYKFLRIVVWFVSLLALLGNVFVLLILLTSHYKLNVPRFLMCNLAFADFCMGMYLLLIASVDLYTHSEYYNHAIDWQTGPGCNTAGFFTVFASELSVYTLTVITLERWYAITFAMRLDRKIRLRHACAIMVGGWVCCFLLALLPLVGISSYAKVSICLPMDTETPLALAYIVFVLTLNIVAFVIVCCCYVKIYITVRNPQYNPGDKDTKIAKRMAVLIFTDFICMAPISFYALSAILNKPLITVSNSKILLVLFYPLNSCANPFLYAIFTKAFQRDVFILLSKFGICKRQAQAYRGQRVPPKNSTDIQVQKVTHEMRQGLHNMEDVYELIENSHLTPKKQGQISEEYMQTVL
Sequence of Estrogen receptor beta (Homo sapiens) (Q92731 whole entry, looked up): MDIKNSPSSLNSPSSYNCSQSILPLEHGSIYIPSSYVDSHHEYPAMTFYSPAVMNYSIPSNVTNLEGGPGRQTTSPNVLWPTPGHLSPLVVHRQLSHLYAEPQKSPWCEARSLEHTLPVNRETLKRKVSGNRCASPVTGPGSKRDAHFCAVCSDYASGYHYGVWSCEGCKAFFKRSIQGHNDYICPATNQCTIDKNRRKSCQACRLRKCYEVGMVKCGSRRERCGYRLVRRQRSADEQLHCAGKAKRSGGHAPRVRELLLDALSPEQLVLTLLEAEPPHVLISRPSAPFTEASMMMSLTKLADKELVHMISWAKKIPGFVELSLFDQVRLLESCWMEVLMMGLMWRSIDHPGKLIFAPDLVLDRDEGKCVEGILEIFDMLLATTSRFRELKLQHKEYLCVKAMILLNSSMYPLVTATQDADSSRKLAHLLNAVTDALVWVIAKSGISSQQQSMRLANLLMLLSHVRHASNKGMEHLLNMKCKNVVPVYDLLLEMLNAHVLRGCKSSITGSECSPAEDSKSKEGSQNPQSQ

With `O=C(C1CCCCC1)N1CC(=O)N2CCc3ccccc3C2C1` (stereo not given), the Potency result in experiment [1], in [2], in [4], in experiment [7], in experiment [8] and in experiment [10] was “inactive” each time. Moreover, the compound was classed as inactive in experiment [3], in experiment [5] and in experiment [6]. Also, the Potency in experiment [9] is 43.2 µM (active) and inactive.
In the case of `Cc1ccccc1C(OCCN(C)C)c1ccccc1` (stereo not given), the Potency result in experiment [1], in experiment [2], in experiment [11], in experiment [4], in experiment [12] and in [13] was “inactive” in each case. Moreover, the Potency result in [15], in [8], in experiment [10] and in [16] was “inactive” in each case. In addition, the call in experiment [5], in experiment [6], in experiment [14], in experiment [17] and in [18] was inactive. The results for the Potency in experiment [7] and in experiment [9] were 27.3 µM (active) and 61.1 µM (active), respectively.
Turning to `O=S(=O)(O)c1ccc2cc(O)ccc2c1`, the Potency result in [1], in experiment [2], in [4], in experiment [12], in experiment [7] and in experiment [8] was “inactive” each time. The Potency entry in [9] and in experiment [10] was “inactive” each time. Moreover, the result in [5] and in experiment [6] was inactive.
Consider `CC(O)CO` (stereo not given), for which the Potency result in experiment [1], in experiment [2], in [11], in experiment [4], in experiment [12] and in experiment [7] was “inactive” throughout. For the same compound, the Potency result in [8], in experiment [9], in experiment [10] and in experiment [16] was “inactive” in each case. In addition, the outcome in experiment [3], in [5], in [6], in experiment [17] and in experiment [18] was inactive.
As for `O=C(O)c1cc(N=Nc2ccc(S(=O)(=O)Nc3ccccn3)cc2)ccc1O`, the Potency in [1] is 24.4 µM (active) and 30.6 µM (active); in experiment [2], 27.4 µM (active) and inactive; in experiment [4] it was 27.3 µM (active); in experiment [12], 21.8 µM (active) and 24.3 µM (active); in [13], 21.8 µM (active) and 27.3 µM (active); in experiment [8], 30.7 µM (active) and 30.6 µM (active). In addition, the compound was classed as inactive in experiment [3], in experiment [5], in experiment [6], in [14], in experiment [17] and in experiment [18]. In addition, the Potency result in experiment [7], in experiment [15], in experiment [9] and in experiment [10] was “inactive” in each case.
Take `NC(=O)NC1NC(=O)NC1=O` (stereo not given): the Potency entry in [1], in [2], in experiment [4], in experiment [12], in experiment [7] and in experiment [8] was “inactive” each time. The Potency result in experiment [9] and in experiment [10] was “inactive” each time. The compound was called inactive in experiment [3], in [5], in experiment [6], in [17] and in [18].
`CCCCOC(=O)CC(CC(=O)OCCCC)(OC(C)=O)C(=O)OCCCC`: the Potency result in experiment [1], in experiment [2], in experiment [4], in experiment [12], in [7] and in experiment [15] was “inactive” in each case. Further, the Potency result in experiment [8], in experiment [9] and in [10] was “inactive” in each case. The outcome in [3], in experiment [5], in experiment [6] and in [14] was inactive.
For the compound `O=C(c1ccccc1)C(O)c1ccccc1` (stereo not given), the Potency result in experiment [1], in experiment [2], in [4], in experiment [12], in experiment [13] and in experiment [7] was “inactive” throughout. Moreover, the Potency result in [15], in experiment [8], in [9] and in experiment [10] was “inactive” in each case. Further, the call in experiment [3], in [5], in [6], in experiment [14], in [17] and in experiment [18] was inactive.
In the case of `COc1c2occc2cc2ccc(=O)oc12`, the Potency result in experiment [1], in [2], in experiment [4], in [12], in experiment [15] and in [8] was “inactive” throughout. For the same compound, the Potency result in [9] and in [10] was “inactive” in each case. Besides, the compound was classed as inactive in experiment [3], in [5], in [6], in experiment [14], in experiment [17] and in [18]. Also, the Potency in [7] was 24.3 µM (active) and inactive.
